Shown are actives, neighbours in structure and some others; about 21% of the full set was active somewhere.
Shiga inhibitor: blocks Shiga toxin action in Vero cells. Vero cells, Shiga toxin protein synthesis inhibition reporter. inhibition, % at 38.7 µM. 290,000 compounds, 9.2% hits. AID 2315; in the data active means inhibition mostly above about 28%, no sharp cut-off; inactive means mostly below about 43%
CHX counter: affects cycloheximide protein synthesis inhibition readout, counter-screen; max response, %; 300,000 compounds, 12% hits; AID 2314; cell reporter, cycloheximide protein synthesis inhibition counterscreen; in the data active means max response mostly above about 13%, no sharp cut-off; inactive means mostly below about 14%; further: read at 38.3 µM for the half of the compounds with a filed dose
Pf growth 48h: inhibits P. falciparum growth in the first generation, 48 h; P. falciparum luciferase growth in erythrocytes, 48 h; Potency, µM (top dose mostly 28.7 µM), usual class: inhibitors; 310,000 compounds, 5.9% hits; AID 504832
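Luciferase-expressing P. falciparum in infected erythrocytes (2% hematocrit, 0.1% parasitemia final) in RPMI 1640/0.5% Albumax were exposed to compound for 48 hours at 37 C, 5% CO2; growth read as luminescence.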
NS1 inh: inhibitors of influenza NS1 protein function | Potency, µM (series often up to 46.1 µM) | 270,000 compounds, 0.4% hits | AID 2326; calls by dose curve; further: actives are rising curves; nearly all actives have a fitted effect of over 50% in size
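A cell-based growth assay was used: compounds that relieve NS1-induced slow growth of budding yeast raise OD600. Assay medium was yeast nitrogen base with ammonium sulphate and -URA supplement, pH 6.0, with 2% galactose.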
Pf growth 96h: inhibits malaria parasite growth, 96 h; P. falciparum luciferase reporter growth, 96 h; Potency, µM (doses to about 28.7 µM), actives largely listed as inhibitors; 320,000 compounds, 6.9% hits; AID 504834
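Infected RBCs, 2% Hct / 0.05% parasitemia final; luciferase-reporter P. falciparum; cpd 96 h, 37 C, 5% CO2; luciferase detection reagent; luminescence.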
Giardia FBPA inh: inhibitors of Giardia lamblia fructose-1,6-bisphosphate aldolase; A8B2U2; purified Giardia FBPA; Potency, µM (titrated, usually from 59.6 µM), hits mostly inhibitors; 290,000 compounds, 0.71% hits; further: nearly all actives have a fitted effect of over 55% in size
Target sequence (A8B2U2 whole entry, looked up): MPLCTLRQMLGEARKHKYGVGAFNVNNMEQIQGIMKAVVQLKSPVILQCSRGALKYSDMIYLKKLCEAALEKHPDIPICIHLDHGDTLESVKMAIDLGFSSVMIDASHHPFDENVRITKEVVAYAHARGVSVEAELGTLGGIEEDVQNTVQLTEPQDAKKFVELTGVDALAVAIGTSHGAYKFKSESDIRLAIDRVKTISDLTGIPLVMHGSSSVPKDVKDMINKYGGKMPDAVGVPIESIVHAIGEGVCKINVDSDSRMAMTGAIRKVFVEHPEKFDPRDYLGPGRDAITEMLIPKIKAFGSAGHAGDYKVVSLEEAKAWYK
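40 nM FBPA preincubated 10 min at RT with compound (up to 57.5 uM final), then substrate plus GAPDH/TPI/NAD/arsenate coupling and diaphorase/resazurin added. Fluorescence read after 20 min at RT, 525/598 nm.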
Numbers stand for hits; . = inactive; ? = inconclusive; / = no result shown; [ ] = dose if it differs, or a comment. Unless noted, the call rests on the fitted dose curve; in most records, active means well fitted curve in the direction sought with a large enough effect; inconclusive means small, poorly fitted or top-dose-only effect, or another doubt; inactive means no such curve, though single readings can be large; an effect the other way counts as inactive or inconclusive.

SMILES	Shiga inhibitor	CHX counter	Pf growth 48h	NS1 inh	Pf growth 96h	Giardia FBPA inh
O=C1[C@@H]2[C@H]3[C@H](O)[C@H](O)C/C(=N/OC[C@@H](O)COCc4ccco4)[C@H]3CC[C@H]2C(=O)N1c1ccc(F)cc1F	/	/	/	/	/	.[12.9 µM]
Cc1ccc2cccc(Oc3ncnc4scc(-c5ccc(Cl)cc5)c34)c2n1	.	.	?	.	10.4µM	.
COc1ccc(C)cc1S(=O)(=O)N(CC(=O)Nc1cc([N+](=O)[O-])ccc1C)c1ccc(C)c(C)c1	.	.	10µM	.	?	.
O=C(Nc1nnc(COc2ccc(Cl)cc2)s1)c1cccs1	.	.	?	.	/	.
CC(OC(=O)CN1C(=O)NC2(CCCC2)C1=O)c1ccc(F)cc1 (configuration not stated)	/	/	.	/	.	/
Cc1cc(C)n2c(SCC(=O)Nc3ccccc3)nnc2n1	.	.	/	.	.	.
CCCC(=O)Nc1cc(-c2nc3ncccc3o2)ccc1Cl	.	.	.	?	?	.
Cc1ccc(-c2nc(SCC(=O)Nc3cc(S(=O)(=O)N4CCCCC4)ccc3Cl)n[nH]2)cc1	.	17	.	?	?	.
O=C(NC1CCc2ccccc21)c1cc(COc2cncc(Cl)c2)on1 (configuration not stated)	66.8	56.6	?	.	.	/
O=C(Nc1ccc(F)cc1F)N1CCCN(c2ccc([N+](=O)[O-])cn2)CC1	.	.	?	.	?	.
COC(=O)CSC1=C(C#N)C(c2ccc(C(C)C)cc2)CC(=O)N1 (configuration not stated)	.	.	/	.	.	.
C=CCNc1nc(-c2ccc(Cl)cc2)cs1	130.4	63.5	.	.	/	/
CCc1ccc(NC(=O)Nc2ccc3c(c2)CCC3)cc1	61.6	31.9	.	.	.	/
Cc1ccc(NC(=O)CSc2nnc(CNC(=O)c3ccco3)o2)cc1	.	.	.	/	.	.
CN1CCN(S(=O)(=O)c2cnccc2N2CCN(c3cccc(Cl)c3)CC2)CC1	.	.	2.62µM	.	2.62µM	.
CCn1c(Sc2nc(C)nc3scc(-c4cccs4)c23)n[nH]c1=O	.	.	?	.	7.4µM	.
CCO[C@@H]1OC(C(=O)N2CCN(Cc3ccccc3)CC2)=C[C@H](c2ccc(Br)cc2)[C@H]1CCCO	.	.	?	.	13µM	.
O=C(NC(=S)Nc1nc(-c2ccc([N+](=O)[O-])cc2)cs1)c1ccco1	51	18	.	.	?	/
CCCc1nnc(NC(=O)CCC(=O)N2CCN(Cc3ccc(Cl)cc3)CC2)s1	.	.	.	.	11.7µM	/
Cc1occc1-c1nnc(SCC(=O)N(C)C)o1	.	33	/	.	.	.
CCCc1cc(=O)[nH]c(SCC(=O)c2ccc3c(c2)NC(=O)CO3)n1	.	.	.	.	.	.
COc1ccc(/C=N/NC(=O)c2nc(-c3ccccc3)cc(-c3ccccc3)n2)cc1O	.	28.7	?	.	?	.
COc1ccc(S(=O)(=O)Cc2ccc(C(=O)NCCCN3CCc4ccccc4C3)o2)cc1	.	.	/	.	?	?
COc1cc(/C=N/N(C)C)ccc1OC(=O)c1cccs1	71	29	.	.	.	.
COc1ccccc1N(CC(=O)NC1CCCCC1)C(=O)CNC(=O)c1cccs1	.	.	.	.	.	.
SMILES	Shiga inhibitor	CHX counter	Pf growth 48h	NS1 inh	Pf growth 96h	Giardia FBPA inh
CN(C)C(=O)/C(=C/c1cn(-c2ccccc2)nc1-c1cccc([N+](=O)[O-])c1)NC(=O)c1ccccc1	.	.	.	.	.	.
O=C(Nc1ccc(Nc2ccncc2)cc1)c1ccc([N+](=O)[O-])cc1	.	.	2.6µM	.	1.7µM	.
COc1ccc(C2C(C(=O)c3ccco3)=C(O)C(=O)N2CC2CCCO2)c(OC)c1 (configuration not stated)	.	.	.	.	.	.
COc1ccc(CNc2nc3c(c(=O)n(Cc4ccc(Cl)cc4)c(=O)n3C)n2C)cc1	.	.	2.62µM	.	?	.
Cc1ccc(S(=O)(=O)N2CCN(C(=O)COC(=O)CCOc3ccc(C(C)(C)C)cc3)CC2)cc1	/	/	.	/	.	/
CN1C(=O)NC(=O)C2(Cc3ccccc3N3CCOCC32)C1=O (configuration not stated)	.	.	.	.	?	.
COc1ccc(SCCCn2c(=O)c3c(ncn3C)n(C)c2=O)cc1	.	.	.	.	?	.
